# CYP2C9 inh: human CYP2C9 inhibition; hit rate 20% among 96,000; inhibition, % at 5 µM; AID 777; CYP2C9 Supersomes, luciferin-H conversion, luminescence; P11712;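 active = blocking of liver enzyme CYP2C9 beyond about 50% at 5 µM, limit read from the data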
# PostGolgi ctrl: inhibits growth of the yeast control strain; efflux-deficient yeast background strain, growth absorbance A615, 16 h; inhibition, % at 10 µM; hit rate 5% among 98,000
# CYP2C9 activ: activators of human CYP2C9; P11712; recombinant CYP2C9, luciferin-H conversion, luminescence; active compounds read high; factor 1 = untreated enzyme, 0 = blocked; activation factor at 5 µM; hit rate 1.4% among 96,000;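 active = activation factor of 2 or more for CYP2C9 at a 5 µM dose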;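 also: 0 = sulfaphenazole-blocked wells and 1 = vehicle-only wells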
# CYP2C19 inh: inhibitors of human CYP2C19; inhibition, % at 5 µM; hit rate 21% among 96,000; P33261; CYP2C19 Supersomes, luciferin-H EGE luminescence, 30 min;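 active = CYP2C19 inhibition above a set limit at 5 µM in the primary screen, cut at about 50% in these data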;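 also: plate controls were negative control wells for no effect and 2.5 mM tranylcypromine positive control for full effect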
# CYP2C19 act: cytochrome P450 2C19 (human) activation. AID 1025. recombinant CYP2C19, luciferin-H EGE luminescence; active compounds read high; 0 = fully inhibited enzyme, 1 = untreated enzyme. 96,000 tested, under 10 active. activation factor at 5 µM. P33261;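 active = activation factor of at least 2 at 5 µM in the primary screen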;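 also: 0 = wells with 2.5 mM tranylcypromine and 1 = vehicle-only wells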
# PostGolgi yeast: growth inhibition of a yeast mutant, post-Golgi transport screen. post-Golgi transport phenotypic cell assay. inhibition, % at 10 µM. hit rate 0.9% among 98,000. AID 739;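 also: yeast cells grown in 1536-well plates; yeast grown about 18 h at 30C before absorbance read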
# An asterisk follows results filed as active; . = no result shown. A selection follows. Rule as the data show it, unless noted: active = inhibition above about 30%; inactive = the rest.
SMILES,CYP2C9 inh,PostGolgi ctrl,CYP2C9 activ,CYP2C19 inh,CYP2C19 act,PostGolgi yeast
CC(C)c1cc(NCCCN2CCOCC2)n2c(nc3ccccc32)c1C#N,.,1,.,.,.,-8
CC1=CC(C)(C)n2c(O)c(C3=NC(=S)NC3=O)c3cc(OC(=O)c4cccc5ccccc45)cc1c32,-3,-7,1,-10,1.1,-5
O=C(COC(=O)C12CC3CC(CC(O)(C3)C1)C2)N1CCN(S(=O)(=O)c2ccc(Cl)cc2)CC1,.,-1,.,.,.,-3
COc1cccc(OCCNc2cc(Cl)ccc2[N+](=O)[O-])c1,42,9,0.6,46,0.5,-5
COc1cc(S(=O)(=O)NCC2CCCO2)ccc1Br (stereo unspecified),-160,12,2.6*,36,0.6,-4
COc1ccc(CCNC(=O)CSc2nc3ccccc3o2)cc1OC,88*,17,0.1,80*,0.2,-9
COc1cc(C2C(C#N)=C(N)Oc3cc(C)n(CC4CCCO4)c(=O)c32)cc2c1OCO2 (stereo unspecified),-1,9,1,-1,1,1
O=C(Cn1cnc2c(nnn2Cc2ccc(Cl)cc2)c1=O)NCc1ccco1,.,-6,.,.,.,-2
COc1ccc(OC)c(-c2c[n+](=O)c3c(n2[O-])CCCC3)c1,-11,-4,1.1,-20,1.2,5
Cc1cc(=O)oc2cc(OCC(=O)OCc3nnc(-c4ccccc4)o3)ccc12,-46,8,1.5,5,0.9,1
c1csc(-c2nn3c(Cn4nnc5ccccc54)nnc3s2)c1,-5,5,1.1,5,0.9,-5
Cn1c(=O)c2c(nc(CN3CCN(C(=O)c4ccco4)CC3)n2Cc2ccc(F)cc2)n(C)c1=O,-5,16,1,-5,1,-3
COc1ccc(Cc2nc(C(=O)Nc3ccc(F)cc3)cs2)cc1,87*,25,0.1,89*,0.1,-5
CCN(CC)Cc1nc2c(c(=O)[nH]1)C1(CCCC1)Cc1ccccc1-2,87*,15,0.1,47,0.5,-2
COC(=O)CC1=C(C(=O)OC)C(c2cc(OC)c(OC)cc2OC)C(C#N)=C(N)O1 (stereo unspecified),49,4,0.5,34,0.7,-2
Cc1onc(-c2ccccc2Cl)c1C(=O)Oc1cc(N)n(S(=O)(=O)c2ccc(F)cc2)n1,12,19,0.9,-6,1.1,2
CC(C)(C)c1cnnn1-c1ccc(-c2csc(N)n2)cc1,28,46*,0.7,7,0.9,21
Cc1noc(C)c1C(=O)OCC(=O)c1cc(C)n(Cc2ccccc2Cl)c1C,87*,8,0.1,90*,0.1,-2
CCC(=O)Nc1ccc(NC(=O)CSc2nc3cc4c(cc3cc2C)CCC4)cc1,24,-1,0.8,-3,1,2
COc1ccc(NC(=O)C2CCCN(S(=O)(=O)c3cccc4cccnc34)C2)c(OC)c1 (stereo unspecified),-5,3,1,41,0.6,-9
CCCNC(=O)c1cc(OC)c(OC)cc1[N+](=O)[O-],-23,1,1.2,-14,1.1,1
Cc1noc(/C=C/c2ccco2)c1S(=O)(=O)N1CCC(C(=O)N2CCc3ccccc3C2)CC1,73*,39*,0.3,35,0.6,1

# Screens: PubChem, several laboratories
